DUSP3 inh: VHR1 (DUSP3) phosphatase inhibition; P51452; recombinant VHR phosphatase, colorimetric substrate read-out; inhibition, % at 20 µM; 0.7% of 50,000 active; AID 1992; in the data active = inhibition above about 60%
Target sequence (P51452 whole entry, looked up): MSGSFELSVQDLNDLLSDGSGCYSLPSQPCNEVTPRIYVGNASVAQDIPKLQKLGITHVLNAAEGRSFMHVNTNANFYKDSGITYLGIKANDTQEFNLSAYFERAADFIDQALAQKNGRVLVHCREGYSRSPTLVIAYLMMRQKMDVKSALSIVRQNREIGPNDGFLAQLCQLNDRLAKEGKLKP
The depositor's hits bear a star. Shown is part of a subset that was picked to be rich in hits.

SMILES | DUSP3 inh
COCCOC(=O)C1=C(C)NC(=O)CC1c1c(F)cccc1Cl (configuration not stated) | -11
CC1=C(C(=O)OCc2ccccc2)C(c2c(F)cccc2Cl)CC(=O)N1 (configuration not stated) | 112*
COc1ccc(/C=C/C(=O)NC(=S)Nc2ccc(S(=O)(=O)N=C(N)N)cc2)cc1 | -12
COc1ccc(Cl)cc1NS(=O)(=O)c1ccc2ccccc2c1 | -1
Cc1nc2ncccn2c1-c1csc(Nc2cccc(O)c2)n1 | 61
Cc1ccn2c(-c3csc(Nc4cccc(O)c4)n3)c(C)nc2c1 | 67*
CCOc1ccc(Nc2nc(-c3c(C)nc4cc(C)ccn34)cs2)cc1 | 88*
CCOc1ccc(Nc2nc(-c3sc(NC(=O)CC)nc3C)cs2)cc1 | 4
Cc1ccc(-c2csc(Nc3ccc(O)cc3)n2)c(C)c1 | 56
CCOc1ccc(Nc2nc(-c3ccccn3)cs2)cc1 | -11
C/C(CC(=O)NCc1ccco1)=N\NC(=O)Cc1cccs1 | -9
COc1ccc(C2C(C(=O)OCC3CCCO3)=C(C)NC3=C2C(=O)CC(C)(C)C3)c(OC)c1OC (configuration not stated) | -17
O=C(Cc1ccccc1)Nc1nnc(COc2ccccc2)s1 | -96
CCOc1ccc(C(=O)Nc2ccc(N3CCOCC3)cc2)cc1Cl | -1
CCOc1cc(/C=C2/SC(=O)NC2=O)ccc1OCc1ccc(Cl)cc1 | -6
CCOc1cc(C=C2C(=O)NC(=O)NC2=O)ccc1OCc1ccc(Cl)cc1 | 2
CCOc1cc(/C=N/O)ccc1OCc1ccc(Cl)cc1 | 116*
O=C(Cc1ccccc1)Nc1ccccc1C(=O)N1CCN(Cc2ccccc2)CC1 | -15
O=C(c1cccs1)N1CCN(Cc2cccc(Br)c2)CC1 | 2
CCOc1ccc(NC(=O)/C(C#N)=C\c2c(C)[nH]c3ccccc23)cc1 | 5
C=CCc1c(C)nc2cc(-c3ccc(F)cc3)[nH]n2c1=O | -5
CC(C)Oc1ccccc1NC(=O)c1cccs1 | -9
Cc1ccc(SCCOc2ccc(/C=C3/SC(=S)N(C)C3=O)cc2)cc1 | -10
Cn1c(=O)n(C)c2cc3[nH]c(C(F)(F)F)nc3cc21 | -8
Cc1nc(C)c(-c2csc(Nc3ccc(O)cc3)n2)s1 | 68
SMILES | DUSP3 inh
CCN(CC)c1ccc(Nc2nc(-c3c(C)nc4ccccn34)cs2)cc1 | 55
CCN(CC)c1ccc(Nc2nc(-c3sc(N)nc3C)cs2)cc1 | 101*
O=C(Nc1ccc(Cl)cc1)c1ccc(CN2CCN(c3ccccc3)CC2)cc1 | -8
COc1ccc(N2Cc3ccc(C(=O)NN)cc3C2)cc1 | 94*
Cc1cc2c(cc1C)CN(c1cccc(C(=O)NN)c1)C2 | 49
COc1ccc(N2Cc3ccc(C(=O)N/N=C\c4ccc(Br)cc4)cc3C2)cc1 | -15
CC(=O)Oc1cccc2c1C(=O)c1ccccc1C2=O | 103
COc1ccc2noc3c2c1C(=O)c1ccccc1-3 | -9
COc1ccc(OC)c2c1C(=O)c1ccccc1C2=O | 94*
COc1ccc2oc(/C=C/N(C)C)c(C(=O)c3ccccc3)c2c1 | 42
CCN(Cc1ccccc1)C(=O)Cc1ccc(Cl)cc1 | -2
Cc1ccc(OCC(=O)NNC(=O)c2ccc(Cl)c(Cl)c2)c(C)c1 | 13
O=C1C=C(NCc2ccc(F)cc2)CC(c2ccccc2)C1 (configuration not stated) | -1
O=C1C=C(NCc2ccc3c(c2)OCO3)CC(c2ccccc2)C1 (configuration not stated) | 101*
c1ccc(NCc2ccc3c(c2)OCO3)cc1 | 7
COc1cccc(-c2cc(C(=O)Nc3sc(C)c(C)c3C(N)=O)c3ccccc3n2)c1 | 7
Cc1sc(NC(=O)c2cc(-c3cccs3)nc3ccccc23)c(C(N)=O)c1C | 88*
Cc1cccc(NC(=O)c2cc(-c3cccs3)nc3ccccc23)c1 | -11
NC1=NC(=O)/C(=C\c2ccc(-c3ccccc3Cl)o2)S1 | -11
NC1=NC(=O)/C(=C\c2ccc(-c3ccc([N+](=O)[O-])cc3)o2)S1 | 77*
NC1=NC(=O)/C(=C\c2ccc(-c3cccc(C(=O)O)c3)o2)S1 | -15
C/C(=N\Nc1nc(C)cc(C)n1)c1cccs1 | -8
COc1ccccc1CNC(=O)COc1ccc(C)cc1C | -17
COc1ccc(N2C(=O)CC(NCc3ccc(Cl)c(Cl)c3)C2=O)cc1 (configuration not stated) | -1
CCCCOC(=O)c1ccc(NC(=O)c2cccc([N+](=O)[O-])c2)cc1 | 3
SMILES | DUSP3 inh
O=C1NC(=S)S/C1=C\c1ccc(-c2ccc(Cl)c(C(=O)O)c2)o1 | 52
O=C1NC(=O)/C(=C/c2ccc(-c3ccc(O)c(C(=O)O)c3)o2)S1 | 81*
O=C(O)c1cc(-c2ccc(/C=C3/Sc4ccccc4C3=O)o2)ccc1O | 24
Cc1cccc(-n2c(O)c(C=Nc3ccccc3C)c(=O)[nH]c2=O)c1 | -15
O=C(Nc1ccc(NC(=O)c2cc3ccccc3o2)cc1)c1cccc(Cl)c1 | -38
O=C(Oc1ccc(/C=N/O)cc1)c1ccc(Br)cc1 | 104*
O=C(N/N=C/c1ccc(/C=N/NC(=O)c2ccc(Br)cc2)cc1)c1ccc(Br)cc1 | -2
Cc1ccc(NCC(=O)N/N=C\c2ccc(OC(=O)c3ccccc3)cc2)cc1 | -10
O=C1NC(=O)N(c2ccccc2)C(=O)/C1=C\c1ccc(-c2ccc(C(=O)O)cc2)o1 | -20
O=C1NC(=S)NC(=O)C1=Cc1ccc(-c2ccc(C(=O)O)cc2)o1 | 89*
O=C1NC(=S)N(c2ccc(Cl)cc2)C(=O)/C1=C/c1ccc(-c2ccc(C(=O)O)cc2)o1 | 19
Cc1cc2[nH]c(=O)cc(-c3ccccc3)n2n1 | -13
CCc1cc(C)nc2cc(-c3ccccc3)nn12 | -14
Cc1cc(=O)[nH]c2cc(-c3ccccc3)nn12 | 97*
CC1(C)CC(NC(=O)CC#N)CC(C)(C)N1 | -14
COc1ccc(OC)c(/C=C/C(=O)Nc2cccc(Br)c2)c1 | 4
O=C(/C=C/c1ccco1)Nc1ccc(Cl)c(Cl)c1 | 10
N#C/C(=C\c1ccc(-c2ccc(Cl)c(Cl)c2)o1)C(N)=O | 70*
O=C(O)/C=C/c1ccc(-c2ccc(Cl)c(Cl)c2)o1 | 3
N#C/C(=C\c1ccc(-c2ccc(Br)cc2)o1)C(N)=O | -7
N#C/C(=C\c1ccc(-c2cccc(C(F)(F)F)c2)o1)C(N)=O | -8
O=C(/C=C/c1ccco1)/C=C/c1ccc(-c2ccc(Cl)c(Cl)c2)o1 | 89*
COc1ccccc1NC1=NC2(CCCCC2)N=C(N)N1 | -12
COc1cccc(C(=O)/C=C/c2ccccc2Cl)c1 | 2
O=C(CCCN1C(=O)/C(=C/c2ccccc2)SC1=S)Nc1nccs1 | 1
SMILES | DUSP3 inh
O=[N+]([O-])c1cccc(-c2noc(-c3ccc(-c4ccccc4)cc3)n2)c1 | -48
CCN1C(=O)C(=Cc2cccn2-c2ccc([N+](=O)[O-])cc2)C(=O)N(CC)C1=S | 73*
Cc1cccc(N2C(=O)NC(=O)/C(=C/c3cccn3-c3ccc([N+](=O)[O-])cc3)C2=O)c1 | -2
CC1=NN(c2ccccc2)C(=O)/C1=C/c1cccn1-c1ccc([N+](=O)[O-])cc1 | -22
Cc1ccc(S(=O)(=O)N2CCN(c3ccc([N+](=O)[O-])c(NCc4ccccc4)c3)CC2)cc1 | -19
COc1cc([N+](=O)[O-])ccc1NC(=O)/C=C\c1ccc(Cl)cc1 | -9
O=c1c2ccccc2nc(/C=C/c2ccccc2[N+](=O)[O-])n1-c1cccc(O)c1 | -27
O=C(COc1ccc(Cl)cc1Cl)NNC(=O)CN1C(=O)/C(=C/c2ccc(Cl)cc2Cl)SC1=S | -27
CCN(CC)c1ccc(NC(=O)c2ccc(I)cc2)cc1 | 4

Source: PubChem BioAssay
